These results are taken from article PMC7819943, “Rice protein-binding microarrays: a tool to detect cis-acting elements near promoter regions in rice”.

In all, about 68,000 sequences were measured (“fluorescence intensity (a.u.)”: median about 9,100, highest 2% from about 16,000 on). The full list was thinned out, with the highest values kept by preference.

Chain of OsWRKY34 (Q0JBA9 entry or part of it): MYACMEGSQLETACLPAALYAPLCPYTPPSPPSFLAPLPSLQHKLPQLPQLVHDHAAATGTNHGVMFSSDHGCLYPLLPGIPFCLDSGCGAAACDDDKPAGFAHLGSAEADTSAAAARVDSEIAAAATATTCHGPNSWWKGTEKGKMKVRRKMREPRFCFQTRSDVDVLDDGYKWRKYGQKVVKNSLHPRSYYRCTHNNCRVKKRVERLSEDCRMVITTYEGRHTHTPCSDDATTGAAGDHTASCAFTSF

This assay concerns the target OsWRKY34 (Oryza sativa, UniProt Q0JBA9 1-250). The experiment in a line: protein-binding microarray (RPBM); PBS, 2% BSA, 51.3 ng/ul salmon testes DNA, 50 uM zinc acetate, 200 nM TF, 25 C, 1 h; high values mean tight binding. The settings on record: protein: recombinant; tags: N-terminal polyhistidine and DsRed monomer fusion (pET32a); label: CyDye5-dUTP incorporated in the synthesized complementary strand; 3' TTTTT single-stranded linker to array surface; dsDNA, one strand shown. In outline:
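The binding signal is fluorescence intensity per array feature (arbitrary units). Readings came from an Axon 4000B scanner after a washed, 2% BSA-blocked, double-stranded custom Agilent array had been incubated for 1 h at 25 °C with 200 nM protein and 50 µM zinc acetate. The protein was a Ni–NTA-purified transcription factor fused N-terminally to polyhistidine and DsRed, expressed in E. coli BL21-CodonPlus.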
For the sequence “ACCTCTGCTGATTCTTCTTGCTGTTTCTTTGTTGCGCATTCGGAGTCACCTAGTGCAG”, the binding signal is 11500 fluorescence intensity (a.u.).

Take “TGGTGGTGAGGAGGAGGAGGAGGAGGGCGGGGTCGTCGTCCGGAGTCACCTAGTGCAG”: the binding signal is 16200 fluorescence intensity (a.u.). With “CCATCTGTCATATTTGTCATCGTTGACTTTTTTAAATATACGGAGTCACCTAGTGCAG”, the binding signal was 13600 fluorescence intensity (a.u.). For “AATGGTGCAATACAATTTCAAGCGTATCACTGTTGTTCCTCGGAGTCACCTAGTGCAG”, the binding signal was 9720 fluorescence intensity (a.u.). “CTTTTATTTAACGGATGTTTCACCATGGTCTTTACTGTAGCGGAGTCACCTAGTGCAG”: the binding signal was 9320 fluorescence intensity (a.u.). In the case of “GCTTCTTCCGTTGCAATTCCATTCTCCTCTCTCTCCTGCTCGGAGTCACCTAGTGCAG”, the binding signal was 11400 fluorescence intensity (a.u.). Next, “TCATCCCACCGACGTCAGCAAGCCATCGCCATCAAGCCCACGGAGTCACCTAGTGCAG”: 9760 fluorescence intensity (a.u.); “GGCCTAATTATTGCCTTAATTTTTCTCTTTGGTTTTCTCACGGAGTCACCTAGTGCAG”: 9070 fluorescence intensity (a.u.); “ACTCTCTCCGTATTCGTATTTTAATGTATGACGCCGTTGACGGAGTCACCTAGTGCAG”: 8550 fluorescence intensity (a.u.). Next, “TATTTTTGACCAGAGGGAGGGTTTTTTTTTTTTTGAGAGACGGAGTCACCTAGTGCAG”: 10300 fluorescence intensity (a.u.); “GTGGGGTCGGGTACTCGCGTGGGCCCACCTGGCCGGTCAACGGAGTCACCTAGTGCAG”: 10200 fluorescence intensity (a.u.). Regarding “AAGACATTGCATCAACCGTCTTGCCAATCTATGTTTTCTACGGAGTCACCTAGTGCAG”, the binding signal is 8280 fluorescence intensity (a.u.). As for “GGGGCAAGGAAGGAAGGGGAGGGGAGGGGTTGGGGCGATGCGGAGTCACCTAGTGCAG”, the binding signal was 25900 fluorescence intensity (a.u.). Consider “TTTTATTCAATATATGTATATAGGTATCTTTGGTTGTTTTCGGAGTCACCTAGTGCAG”, for which the binding signal was 8320 fluorescence intensity (a.u.). On to “ATTTTGGGACAGAGGTAGCAGTGAACTACACGTACCTTGTCGGAGTCACCTAGTGCAG”, for which the binding signal is 21500 fluorescence intensity (a.u.). In the case of “CTCTCTGTGTCTCCGCCGCCGCCGCCTCCGCCGCTCGCCGCGGAGTCACCTAGTGCAG”, the binding signal is 8060 fluorescence intensity (a.u.). Next, “TTTTCAACCTTATATTGTCATTGTCCGTCAACTTGGCTTGCGGAGTCACCTAGTGCAG”: 8970 fluorescence intensity (a.u.); “ACCTGACGGCCCAACCAGGCGACCGCTCTCTCCGTTTTCCCGGAGTCACCTAGTGCAG”: 8070 fluorescence intensity (a.u.).

As for “AAGTGGGTGAGTCCAATAGGTGTGCACGTGAGGGGAGGGGCGGAGTCACCTAGTGCAG”, the binding signal is 10500 fluorescence intensity (a.u.). Take “AGTTTTCTTTGTTCACCTACCGTTTTTTTAGCACGTAGTTCGGAGTCACCTAGTGCAG”: the binding signal is 10500 fluorescence intensity (a.u.).

Regarding “ATGCTTGCTTGCCTGCCTTATCTGCGTCTTGAATTGCATCCGGAGTCACCTAGTGCAG”, the binding signal was 10100 fluorescence intensity (a.u.). As to “TGTGGATGAGTGTGTGTGTGTGGAGATCAGTGGGAGACCACGGAGTCACCTAGTGCAG”, the binding signal is 8170 fluorescence intensity (a.u.).

For “GAGATGGAGGTGGAGGTGGTGGAGGGGACGACGATGGTGGCGGAGTCACCTAGTGCAG”, the binding signal is 9610 fluorescence intensity (a.u.). Take “GCCCCGAGCCGAGACCGCTGGATAATGCAGCGCTTCTTACCGGAGTCACCTAGTGCAG”: the binding signal is 20100 fluorescence intensity (a.u.). For the sequence “CTCTCTACGGCTAGCTACTCCCATTTGTGGTCAACACCTCCGGAGTCACCTAGTGCAG”, the binding signal was 10500 fluorescence intensity (a.u.). Consider “TATGACGTCGTTGACTTTTTAACCAACGTTTGACCATCGTCGGAGTCACCTAGTGCAG”, for which the binding signal was 32900 fluorescence intensity (a.u.).

On to “GCGGTTGGGTTTGTGTGGTTTTTTTTGAAGGCGGAGTTGTCGGAGTCACCTAGTGCAG”, for which the binding signal is 12100 fluorescence intensity (a.u.). Regarding “TATTACTACCTTCATATTTTAATGTATGACGCCGTTGACTCGGAGTCACCTAGTGCAG”, the binding signal was 11900 fluorescence intensity (a.u.). For the sequence “TTCTTCCCAGATCGTGCTTCTCCCACTCGGATCAGCCGCCCGGAGTCACCTAGTGCAG”, the binding signal was 8110 fluorescence intensity (a.u.). Consider “AGGGATGGTTGGACTTATTTCTTTCGCGTTTTCCTTGGGTCGGAGTCACCTAGTGCAG”, for which the binding signal was 10900 fluorescence intensity (a.u.). As to “CTCTCCTCCTCCGTTCCTGACTCCACCACTCACATTCATTCGGAGTCACCTAGTGCAG”, the binding signal was 13200 fluorescence intensity (a.u.). Take “TTAACCTCTCTCTTAATTTCAGTTTGTTTGTTCGTTCGTTCGGAGTCACCTAGTGCAG”: the binding signal was 9010 fluorescence intensity (a.u.). Turning to “ATATTTCCTGTTTGCTCTGTGTTTTCTTCCACCTTCCATTCGGAGTCACCTAGTGCAG”, the binding signal is 9830 fluorescence intensity (a.u.). As for “GTCTCTTTCCGCTGCTTCGTTTCTGTCTCCGGTTTATTCACGGAGTCACCTAGTGCAG”, the binding signal is 18800 fluorescence intensity (a.u.). Next, “TTGCAAAATTTAAAATTATGTTGTCATTGTAATATATTTTCGGAGTCACCTAGTGCAG”: 8440 fluorescence intensity (a.u.). Consider “TGCTAGGGTTTTCGGGAGGCGGGTCTAGGGTTGAGGCAAACGGAGTCACCTAGTGCAG”, for which the binding signal is 12300 fluorescence intensity (a.u.). Take “ATTTCTTTCCATCCATAATTACTAGGCTGCATTGCCTCTTCGGAGTCACCTAGTGCAG”: the binding signal was 8720 fluorescence intensity (a.u.).

As for “ACGCCGTTGACTTTTTTAAACATGTTTGACTGTTCGTCTTCGGAGTCACCTAGTGCAG”, the binding signal was 38200 fluorescence intensity (a.u.). Consider “ATGACGCCGTTGACTTTTTGTCCAACGACCATTCATTTTACGGAGTCACCTAGTGCAG”, for which the binding signal was 31300 fluorescence intensity (a.u.). As for “CAGTGCGTATTTGCAATATATATATATAGGAAAGTTTCTTCGGAGTCACCTAGTGCAG”, the binding signal was 9390 fluorescence intensity (a.u.).

Consider “TCCTTTTCTTTTCTTTTATTTTTTTTTGTTTTTTCCCGTTCGGAGTCACCTAGTGCAG”, for which the binding signal is 8300 fluorescence intensity (a.u.). Next, “GGGTTCTTTCTGTAGTAGGGGTTTTTCTTTGTTTTCTCTTCGGAGTCACCTAGTGCAG”: 17700 fluorescence intensity (a.u.); “ACGGGGCGCATTTATTCATCCCCACCTTTGTTCATCAGTTCGGAGTCACCTAGTGCAG”: 11600 fluorescence intensity (a.u.).
